Most compounds without a hit are left out; they make up all but 7% or so of the library.
IL1B secr inh – blocks inflammasome-driven IL-1 beta release; THP-1 LPS/ATP IL-1B secretion, AlphaLISA, 16 h; hits give low values; activity change, % at 57.5 µM; 4.7% of 360,000 active; AID 743279; in the data active = activity change below about -50%; inconclusive = mostly about -30% to -49%
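THP-1 cells pretreated 1 hr with compounds (up to 57.5 uM final), then stimulated with LPS (250 ng/mL final) plus ATP (1.25 mM final); secreted IL-1B measured by AlphaLISA after 16 hr, decreased signal indicating inhibition.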
Integrin act MD – activates integrin-mediated alleviation for muscular dystrophy. alpha7betagal myoblasts, beta-gal FDG fluorescence, 48 h. AID 624291. Potency, µM (top dose mostly 38.3 µM), hits mostly activators. 0.064% of 350,000 active; also: nearly all actives have a fitted effect of over 60% in size
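Alpha7betagal+/- myoblasts (passage 13) were plated 16-24 hr, then exposed to compounds (1:260 dilution of DMSO stock) for 48 hours at 37C. After MPER lysis, β-galactosidase reporter activity was read as FDG fluorescence (ex 480/em 540) after 30 minutes.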
S2 tox – cell viability loss in ATXN counter-screen; Potency, µM (top dose mostly 56.7 µM), usual class: cytotoxic; S2 cells (HEK-293 line with an ATXN2-luciferase reporter) viability, CellTiter-Fluor protease fluorescence, 24 h; 0.49% of 400,000 active; also: nearly all actives have a fitted effect of over 40% in size
D3 antag – D3 dopamine receptor (human) antagonism | P35462 | D3R cells, DiscoveRx beta-arrestin luminescence, antagonist mode; hits give low values | max response, negative = inhibition, % | 2.5% of 360,000 active; in the data active = max response below about -50%; inconclusive = no clear call, values can overlap the other calls
Target sequence (P35462 whole entry, looked up): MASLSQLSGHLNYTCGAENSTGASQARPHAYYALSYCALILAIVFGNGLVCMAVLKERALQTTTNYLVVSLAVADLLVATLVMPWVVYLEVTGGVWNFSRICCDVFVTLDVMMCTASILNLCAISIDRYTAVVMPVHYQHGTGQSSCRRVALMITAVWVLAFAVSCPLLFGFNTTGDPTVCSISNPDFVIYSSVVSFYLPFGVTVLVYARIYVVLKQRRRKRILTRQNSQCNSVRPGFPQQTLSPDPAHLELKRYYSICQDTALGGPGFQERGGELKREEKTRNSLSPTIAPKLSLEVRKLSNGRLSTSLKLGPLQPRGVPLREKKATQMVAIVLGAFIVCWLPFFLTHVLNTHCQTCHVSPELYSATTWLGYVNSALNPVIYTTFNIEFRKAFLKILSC
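Cells plated overnight at 1500 cells/well, then exposed to library compounds with dopamine controls for 90 minutes at 37 degrees C. DiscoveRx reagent added for 30–60 minutes at room temperature; luminescence read, quantitative HTS format.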
DRD3 agonist – D3 dopamine receptor (human) agonism; D3R DiscoveRx beta-arrestin cells, luminescence, 90 min; max activation, %; 0.58% of 410,000 active; AID 652048; in the data active = max activation above about 30%
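Agonist-mode cell screen: cells plated at 1500/well and incubated overnight at 37 °C, then exposed to library compounds for 90 min at 37 °C. Detection reagent was added for 30–60 min at room temperature, and luminescence was read.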
ATXN2 expr inh – reduces ATXN2 reporter expression in HEK-293 cells; AID 1745845; Potency, µM (titrated, usually from 57 µM), actives largely listed as inhibitors; 0.72% of 360,000 active; HEK-293 ATXN2-luciferase reporter, luminescence, 24 h; also: nearly all actives have a fitted effect of over 55% in size
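qHTS (up to 57 uM final) was run with 24 h compound exposure of reporter cells at 37 °C. Each well was multiplexed: SteadyGlo luminescence measured ATXN2-luciferase expression after a fluorogenic Gly-Phe-AFC viability readout (25 uM final).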
Numbers stand for hits; 0 = inactive; ? = inconclusive; - = no result given; [ ] = another dose, or the depositor's remark. Unless noted, calls follow the shape of the dose curve; as a rule, active = well fitted curve in the direction sought with a large enough effect; inconclusive = small, poorly fitted or top-dose-only effect, or another doubt; inactive = no such curve, though single readings can be large; an effect the other way counts as inactive or inconclusive.

SMILES	IL1B secr inh	Integrin act MD	S2 tox	D3 antag	DRD3 agonist	ATXN2 expr inh
O=c1oc2cc(Br)ccc2n1CSC1=NCCS1	-65	0	0	-53	0	0
CC(=O)NCC(=O)NC1CCCc2c1cnn2-c1ccc(C(C)(C)C)cc1 (stereo not given)	0	0	0	0	0	0
COCc1c(C(=O)NC2CCCC2)cnn1-c1nccc(-c2cc(C)sc2C)n1	-	-	0	-	-	-
OCCN1CCN(CCOc2cccc(Cl)c2)CC1	0	0	0	?	39.9	0
CSc1ccc(CN(C)C(=O)c2cccc(S(=O)(=O)N3CCN(Cc4ccccc4)CC3)c2)cc1	-72	0	0	0	0	0
COC(=O)C1=C(C)N(Cc2ccccc2)C(=S)N[C@H]1c1ccc(Br)cc1	0	0	?	0	0	?
COC(=O)C1=C(C(=O)c2ccccc2)C(c2ccccc2)n2nnnc2N1 (stereo not given)	0	0	20µM	0	0	?
CC(C)(C)S(=O)N1Cc2cc(C(=O)N3CCOCC3)nc(-c3cccc(Br)c3)c2[C@H]1CCO (stereo not given in full)	0	-	0	0	0	0
Cc1cccc(CSc2cccc3cccnc23)c1	-110	0	?	0	0	?
CC1CCCN(CC(=O)Nc2ccc(S(=O)(=O)N3C(C)CCCC3C)cc2)C1 (stereo not given)	0	0	?	-51	0	-
Cc1csc(N=Nc2ccc(N(C)C)cc2)[n+]1[O-]	-80	0	-	-102	0	-
O=C1C2CCCN2C(=O)N1CCN1CCN(c2cccc(C(F)(F)F)c2)CC1 (stereo not given)	0	0	0	0	0	0
O=Cc1ccc(N2CCCC2)c([N+](=O)[O-])c1	0	0	0	0	0	0[11.3 µM]
C[C@@H]1CC=C[C@@H]2[C@H]1C(=O)N(Cc1ccccc1)[C@H]2c1cccc(C#Cc2ccccc2)c1	0	0	0	0	0	0
COCCN1C(=O)C(CC(=O)Nc2ccc(C(C)=O)cc2)SC1=Nc1ccccc1 (stereo not given)	0	0	0	0	0	0
COc1cccc(CN2CCN(Cc3ccccc3C(F)(F)F)CC2)c1	0	0	0	0	0	0
CCCS(=O)(=O)N1CCCC(C(=O)NCCc2ccc(Cl)cc2)C1 (stereo not given)	0	0	0	-63.1	0	0
COc1ccc(NS(=O)(=O)c2cccc(C(=O)N3CCOCC3)c2)cc1	0	0	0	0	0	-
CN1CCC(C)(C(=O)Nc2cccc(Oc3ccccc3)c2)C1 (stereo not given)	0	-	0	0	0	0
Cc1ccc(S(=O)(=O)CCC(=O)OCC(=O)NC(N)=O)cc1	0	0	0	0	0	0
Cc1cc(O)c2ccccc2c1O	-	-	?	-	0	8.91µM
CSc1nnc(-c2cnccn2)n1Cc1ccccc1	0	0[7.66 µM]	0	0	0	0
Cc1cc(C)cc(NC(=O)c2ccc(S(=O)(=O)C(F)F)cc2)c1	-87	0	0	0	0	0
CCC(=O)N1CCc2cc(S(=O)(=O)NCCN3CCC(C)CC3)ccc21	?	0	0	-90	0	0
CCOC(=O)C1CCCN(S(=O)(=O)c2ccc3c(c2)NC(=O)CO3)C1 (stereo not given)	0	0	0	0	0	0
O=C(c1ccccc1)N1CCN(S(=O)(=O)N2CCOCC2)CC1	0	0	0	?	0	0
Cc1ccc(NC(=O)c2ccc(Nc3c([N+](=O)[O-])cc([N+](=O)[O-])cc3[N+](=O)[O-])cc2)cc1	-103	0	-	-77	0	20µM
COc1ccccc1C(=O)Nc1ccccc1SC(=O)c1ccccc1OC	0	0	?	-57	0	0

Bioassay records deposited in PubChem by National Center for Advancing Translational Sciences (NCATS).
